Assay results from PubChem BioAssay (NCI).
The panel holds about 83,000 compounds, 20% with a hit somewhere; the sample as a whole holds those more often.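 48-hour exposure, single concentration, 96-well plates; percent growth endpoint where 0 means no net growth. Active: below 10.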 Unmarked numbers belong to inactive results. Calls of active or inactive are those of the source.

test system: MDA-MB-468 breast; assay: NCI-60 one-dose screen, 48 h (100 = growth as untreated, 0 = no growth, -100 = all killed); settings: 10 µM unless noted

SMILES | growth
CC(C)N1CCN(Cc2ccc3c(NNC(=O)c4ccccc4)nc4cc(F)ccc4n23)CC1 | -14.3% (active)
Oc1ccc(O)cc1 | 96.7%
C/C(=C\c1cc(Cl)ccc1OCC(=O)O)[N+](=O)[O-] | 112%
COc1ccc(/C(C)=C(/c2ccc(OCCCN(C)C)cc2)c2ccc(OC(=O)Cc3ccccc3)cc2)cc1 | 87.2%
COc1cc(C(=O)OCCCCCCCCCCC[P+](c2ccccc2)(c2ccccc2)c2ccccc2)ccc1O | -27.7% (active)
COC(=O)/C(=C\c1ccc(OC)cc1)C(=O)N1c2ccccc2Sc2ccccc21 | 76.1%
